Source: PubChem BioAssay
Hits are enriched below; roughly 7.5% of the tested compounds scored in any of these assays.
FLuc modulator = firefly luciferase modulation, counter-screen for miR-21 project; P08659; purified FLuc, Km substrates, luminescence inhibition; Potency, µM (series often up to 57.5 µM), without a hit: at the highest dose activity change, negative = inhibition, usual class: inhibitors; hit rate 6.9% among 360,000;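 further: plate controls were vehicle for no effect and reference inhibitor for full effect; nearly all actives have a fitted effect of over 55% in size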
Target sequence (P08659 whole entry, looked up): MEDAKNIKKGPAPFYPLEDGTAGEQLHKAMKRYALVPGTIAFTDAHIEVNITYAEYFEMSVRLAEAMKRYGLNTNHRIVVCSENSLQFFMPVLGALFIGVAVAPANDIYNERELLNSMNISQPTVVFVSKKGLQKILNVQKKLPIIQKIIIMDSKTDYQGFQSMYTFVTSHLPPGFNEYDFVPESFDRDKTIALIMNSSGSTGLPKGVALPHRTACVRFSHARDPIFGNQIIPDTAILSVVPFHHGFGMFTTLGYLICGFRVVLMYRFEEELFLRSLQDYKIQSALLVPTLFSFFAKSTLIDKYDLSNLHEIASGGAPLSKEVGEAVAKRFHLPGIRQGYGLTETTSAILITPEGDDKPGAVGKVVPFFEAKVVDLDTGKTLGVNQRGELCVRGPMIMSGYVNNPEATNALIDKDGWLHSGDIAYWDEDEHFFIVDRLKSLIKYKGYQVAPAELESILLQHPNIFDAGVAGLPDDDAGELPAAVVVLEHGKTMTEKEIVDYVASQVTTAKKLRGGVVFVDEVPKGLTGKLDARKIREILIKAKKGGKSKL
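Purified P. pyralis luciferase, 10 nM final, with Km-level 10 uM D-luciferin and 10 uM ATP in 50 mM Tris acetate pH 7.5, 10 mM Mg acetate, 0.01% Tween-20, 0.05% BSA; 6-point qHTS titration about 60 µM downward; luminescence read.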
Rab9 promoter act = activates the Rab9 promoter | Huh7 Rab9 promoter-luciferase reporter, luminescence, 24 h | Potency, µM (doses to about 9.22 µM), inactives show at the top dose activation, negative = inhibition, hits mostly activators | hit rate 2.8% among 320,000 | AID 485297; further: % of control where 0% means no effect; nearly all actives have a fitted effect of over 60% in size
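Stable Rab9-luc Huh7, 1500 cells/well, 2 h settle; cmpd in DMSO, 24 h, 37 °C/5% CO2; luciferase reagent 10 min RT; luminescence.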
NPC1 prom act = NPC1 promoter activation | Huh7 NPC1 promoter luciferase reporter, 24 h | Potency, µM (titrated, usually from 9.22 µM), without a hit: at the top dose activation, most hits filed as activators | hit rate 2.4% among 320,000 | AID 485313; further: % of control where 0% means no effect; nearly all actives have a fitted effect of over 60% in size
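Luminescence from an NPC1 promoter-driven luciferase reporter in stably transfected Huh7 cells was measured after 24 h compound treatment at 37 °C, followed by 10 min ambient incubation with luciferase detection reagent.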
SMN2 splice enh = increases expression of the SMN2 splice variant | HEK293 SMN2-luciferase splicing reporter, luminescence, 30-36 h | Potency, µM (highest dose often 46.1 µM), without a hit: top-dose activity change, positive = activation, most hits filed as activators | hit rate 2.8% among 210,000 | AID 1458; further: % of control where 0% means no effect; nearly all actives have a fitted effect of over 55% in size
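HEK293 cells carry an SMN2 minigene-luciferase reporter in which exon 7 inclusion puts luciferase in frame. Cells were seeded at 2000 cells/well, attached for 10-12 hours, then exposed to compounds for 30-36 hours at 37C before ONE-Glo luminescence.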
ELG1 genotox = induces genotoxicity in HEK293T cells with luciferase-tagged ELG1; hit rate 1.3% among 330,000; HEK293T ELG1-luciferase reporter, luminescence, 16 h; Potency, µM (top dose mostly 46 µM), for inactives: at the top dose activity change, positive = activation, most hits filed as activators; further: % of control where 0% means no effect; nearly all actives have a fitted effect of over 60% in size
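Genotoxic stress is detected as increased luminescence from luciferase-tagged ELG1 in HEK293T cells, measured with ONE-Glo after a 16 hr treatment at 37 °C.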
Starred values were filed as active, the others as inactive; [ ] = remark or other dose. The call rests on the fitted dose curve; in most records, active means well fitted curve in the direction sought with a large enough effect; inconclusive means small, poorly fitted or top-dose-only effect, or another doubt; inactive means no such curve, though single readings can be large; an effect the other way counts as inactive or inconclusive. Potency means the concentration at half of the fitted maximal effect.

Results for O=C(Nc1ccc(NC(=O)c2cccs2)cc1)c1cccnc1 ?
FLuc modulator: 5%; Rab9 promoter act: 19%; NPC1 prom act: 7%; SMN2 splice enh: 8%; ELG1 genotox: 1%

How did O=C(Nc1ccccc1Cl)c1cccc(COc2cc(Cl)ccc2Cl)c1 do in these assays?
FLuc modulator: inconclusive; Rab9 promoter act: 4µM*; NPC1 prom act: 2.2µM*; SMN2 splice enh: 6.3µM*; ELG1 genotox: inconclusive

How did CCN(C(=O)COC(=O)c1cc(OC)ccc1Br)C1CCS(=O)(=O)C1 (stereo not drawn) do in these assays?
ELG1 genotox: 1%

How did CCSc1nnc(NC(=O)CN2C(=O)NC3(CCCC3)C2=O)s1 do in these assays?
FLuc modulator: 5%; Rab9 promoter act: -11%; NPC1 prom act: 1%; ELG1 genotox: 1%

Results for O=c1[nH]c(SCCOc2ccccc2F)nc2ccccc12 ?
FLuc modulator: 27µM*; Rab9 promoter act: 18%; NPC1 prom act: 12%; ELG1 genotox: 8%

Results for C=C(N(C)C)[C@]1(C)C[C@H]1[C@H](NC(=O)CNC(=O)OCc1ccccc1)c1ccccc1 ?
SMN2 splice enh: -23%

Results for c1coc(C2Nc3cccc4cccc(c34)N2)c1 ?
FLuc modulator: 27µM*; Rab9 promoter act: 18%; NPC1 prom act: 8%; SMN2 splice enh: 17%; ELG1 genotox: -3%

How did C/C(=N/N=C(/C)c1cccs1)c1cccs1 do in these assays?
FLuc modulator: 4.8µM*; Rab9 promoter act: inconclusive; NPC1 prom act: inconclusive; ELG1 genotox: inconclusive

What do the screens show for `CC(=O)NC12CC3CC(C1)CC(C(=O)Nc1nc4ccc(F)cc4s1)(C3)C2`?
FLuc modulator: 13µM*; Rab9 promoter act: inconclusive; NPC1 prom act: inconclusive; ELG1 genotox: -1%

How did O=C(/C=C/Nc1ccc(F)c(F)c1)c1ccc(Br)cc1 do in these assays?
FLuc modulator: 1.5µM*; Rab9 promoter act: 2.5µM*; NPC1 prom act: 2µM*; SMN2 splice enh: 13µM*; ELG1 genotox: inconclusive

Results for CCC(C)NC(=O)Cc1c(C)c2cc3c(cc2oc1=O)OC(C)(C)CC3 (stereo not drawn) ?
FLuc modulator: inconclusive; Rab9 promoter act: 4µM*; NPC1 prom act: inconclusive; ELG1 genotox: 9%

Results for Cc1cc(C)c(-c2csc(NC(=O)C3=COCCO3)n2)cc1C ?
FLuc modulator: 19µM*; Rab9 promoter act: 8%; NPC1 prom act: 13%; ELG1 genotox: 1%

What do the screens show for `O=C(/C=C/Nc1ccccc1C(=O)O)c1cccs1`?
FLuc modulator: 3.4µM*; Rab9 promoter act: 1µM*; NPC1 prom act: 1.4µM*; SMN2 splice enh: 11µM*; ELG1 genotox: 16µM*

Results for CC1CCN(C(=O)CSc2ccc(-c3ccc4c(c3)OCCO4)nn2)CC1 ?
FLuc modulator: 11µM*; Rab9 promoter act: 14%; NPC1 prom act: 2%; ELG1 genotox: -1%

Results for Cc1ccc(C(=O)CSc2ncn[nH]2)cc1 ?
FLuc modulator: -18%; Rab9 promoter act: 0%; NPC1 prom act: 17%; SMN2 splice enh: -3%; ELG1 genotox: 7%

Results for CC1CCC/C(=N/Nc2nc3ccccc3s2)C1 (stereo not drawn) ?
FLuc modulator: 0.85µM*; Rab9 promoter act: 3.5µM*; NPC1 prom act: 22%; SMN2 splice enh: 11µM*; ELG1 genotox: inconclusive

How did CC(C)(C)c1ccc(/C=N/Nc2cccc(C(=O)O)c2)cc1 do in these assays?
FLuc modulator: 0.17µM*; Rab9 promoter act: 1.1µM*; NPC1 prom act: 0.5µM*; SMN2 splice enh: 0.1µM*; ELG1 genotox: 0.15µM*

What do the screens show for `COc1ccc(C=O)cc1Oc1nc(Cl)ncc1F`?
FLuc modulator: -2%; Rab9 promoter act: -4%; NPC1 prom act: -2%; SMN2 splice enh: -1%; ELG1 genotox: 0%

What do the screens show for `CN(C)C(/C=C/Nc1ccc(F)cc1F)=C(C#N)C#N`?
FLuc modulator: -1%; Rab9 promoter act: 17%; NPC1 prom act: 1%; SMN2 splice enh: 2%; ELG1 genotox: 1%

How did Cc1ccc(NC(=O)Cn2ccn(-c3ccc(F)c(F)c3)c(=O)c2=O)cc1C do in these assays?
FLuc modulator: -1%
